Seven compounds from PubChem BioAssay can be followed below.

“And” between values parts separate entries of the source, which are not always exact repeats. Identical values can stand only once. The source made the active and inactive calls.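 Rule for the calls, unless noted: active = at least 20% inhibition of 6-phosphogluconate dehydrogenase activity; inactive = the rest.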

Assay [1] in a line: compounds altering viability of human ES cells (AID 493140; call rule not given here;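 note: cells exposed to compounds for four days before counting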). The note with it: human embryonic stem cell survival screen; stronger effect = higher value.
Assay [2] is described as follows: P. berghei load reduction in hepatocytes – cell-based, HepG2, luciferase luminescence, HepG2 viability, primary screen (AID 624349; in the data active = parasite load remaining mostly below about 12%, no sharp cut-off; inactive = mostly above about 10%;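 note: 100% = mean of DMSO negative control wells on the same plate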). Particulars: P. berghei liver stage in HepG2, luciferase luminescence, concentration not given here; parasite load remaining: stronger effect = lower value; viability: measured here: HepG2 viability without parasites.
For assay [3], the target named is 6-phosphogluconate dehydrogenase, decarboxylating (Homo sapiens) (UniProt P52209). Description: inhibition of human phosphogluconate dehydrogenase – biochemical, recombinant enzyme, NADPH absorbance, primary screen (AID 1159550). Particulars: recombinant 6PGD, NADPH absorbance 341 nm; at 10 µM; stronger effect = higher value.
The nature of assay [4]: viability loss with induced miR-34 in A549 – imaging, A549 dox-inducible miR-34, nuclei and caspase counts, primary screen (AID 1347080;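 active = compounds whose cell count with miR-34 switched on is under 0.7 times the count with it off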). Particulars: A549 miR-34 inducible, Hoechst nuclei count, 48 h.
For assay [5], the target named is Mitogen-activated protein kinase 7 (Homo sapiens) (UniProt Q13164). Description: Gal4-ERK5 driven luciferase induction – cell-based, HTS, primary screen (AID 1508626;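 active = luciferase signal above three times the same-plate solvent-only control wells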;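 note: luciferase driven by Gal4-ERK5 fusion binding five Gal4 sites before minimal TATA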). The note with it: HeLa Gal4-ERK5 transactivation, 18 h, at 5 µM, stronger effect = higher value.
Assay [6] addresses NAD(+) hydrolase SARM1 (Homo sapiens) (UniProt Q6SZW1). In words: blocking NAD cleavage by SARM1 SAM-TIR – cell lysate, NAD-Glo luminescence (AID 1508614;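 active = compound whose remaining NAD level is above about 45 nM, limit read from the data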;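 note: higher remaining NAD means stronger inhibition of SARM1 NADase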). Particulars: SAM-TIR HEK293T lysate NADase, at 1 µM, stronger effect = higher value.
[7] abbreviates: stronger effect = lower value, cell number ratio, induced over uninduced.
Where [8] appears, read: measured here: relative caspase fold change +Dox/-Dox.
Setting [9] is: measured here: total cells with miR-34 induction, stronger effect = lower value.
Where [10] appears, read: measured here: total cells without miR-34 induction.

Chain of 6-phosphogluconate dehydrogenase, decarboxylating (Homo sapiens) (P52209 whole entry, looked up): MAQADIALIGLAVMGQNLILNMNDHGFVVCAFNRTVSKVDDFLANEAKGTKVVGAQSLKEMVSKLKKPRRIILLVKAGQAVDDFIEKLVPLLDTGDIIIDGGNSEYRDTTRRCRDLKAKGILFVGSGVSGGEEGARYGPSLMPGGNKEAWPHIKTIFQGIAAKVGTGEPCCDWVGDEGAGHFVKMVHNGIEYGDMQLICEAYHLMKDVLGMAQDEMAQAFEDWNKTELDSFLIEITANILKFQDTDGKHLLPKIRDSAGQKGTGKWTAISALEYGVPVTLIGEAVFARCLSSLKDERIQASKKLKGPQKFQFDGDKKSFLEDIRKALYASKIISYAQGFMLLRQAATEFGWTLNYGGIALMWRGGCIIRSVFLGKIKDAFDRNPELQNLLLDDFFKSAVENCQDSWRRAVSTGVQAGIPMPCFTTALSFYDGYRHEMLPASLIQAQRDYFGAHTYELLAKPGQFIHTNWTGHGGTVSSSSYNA
Chain of NAD(+) hydrolase SARM1 (Homo sapiens) (Q6SZW1 whole entry, looked up): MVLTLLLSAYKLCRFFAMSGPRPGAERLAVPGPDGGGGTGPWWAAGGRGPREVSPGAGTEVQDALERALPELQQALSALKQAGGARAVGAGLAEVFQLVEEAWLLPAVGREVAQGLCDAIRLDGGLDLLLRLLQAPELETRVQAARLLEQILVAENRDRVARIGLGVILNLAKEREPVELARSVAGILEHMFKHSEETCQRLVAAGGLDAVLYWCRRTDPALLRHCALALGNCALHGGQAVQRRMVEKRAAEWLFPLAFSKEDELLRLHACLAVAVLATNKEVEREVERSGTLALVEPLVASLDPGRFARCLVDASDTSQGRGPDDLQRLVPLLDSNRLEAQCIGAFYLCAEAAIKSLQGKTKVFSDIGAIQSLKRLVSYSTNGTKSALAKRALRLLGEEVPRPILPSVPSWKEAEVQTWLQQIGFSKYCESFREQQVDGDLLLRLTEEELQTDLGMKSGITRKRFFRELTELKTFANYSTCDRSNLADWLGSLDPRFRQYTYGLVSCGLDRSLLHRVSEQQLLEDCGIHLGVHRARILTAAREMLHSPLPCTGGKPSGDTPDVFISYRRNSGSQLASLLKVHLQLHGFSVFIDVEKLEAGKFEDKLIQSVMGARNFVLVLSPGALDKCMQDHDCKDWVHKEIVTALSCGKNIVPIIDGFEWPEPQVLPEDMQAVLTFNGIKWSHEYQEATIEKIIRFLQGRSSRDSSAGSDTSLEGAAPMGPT
Chain of Mitogen-activated protein kinase 7 (Homo sapiens) (Q13164 whole entry, looked up, the tested form may be a part): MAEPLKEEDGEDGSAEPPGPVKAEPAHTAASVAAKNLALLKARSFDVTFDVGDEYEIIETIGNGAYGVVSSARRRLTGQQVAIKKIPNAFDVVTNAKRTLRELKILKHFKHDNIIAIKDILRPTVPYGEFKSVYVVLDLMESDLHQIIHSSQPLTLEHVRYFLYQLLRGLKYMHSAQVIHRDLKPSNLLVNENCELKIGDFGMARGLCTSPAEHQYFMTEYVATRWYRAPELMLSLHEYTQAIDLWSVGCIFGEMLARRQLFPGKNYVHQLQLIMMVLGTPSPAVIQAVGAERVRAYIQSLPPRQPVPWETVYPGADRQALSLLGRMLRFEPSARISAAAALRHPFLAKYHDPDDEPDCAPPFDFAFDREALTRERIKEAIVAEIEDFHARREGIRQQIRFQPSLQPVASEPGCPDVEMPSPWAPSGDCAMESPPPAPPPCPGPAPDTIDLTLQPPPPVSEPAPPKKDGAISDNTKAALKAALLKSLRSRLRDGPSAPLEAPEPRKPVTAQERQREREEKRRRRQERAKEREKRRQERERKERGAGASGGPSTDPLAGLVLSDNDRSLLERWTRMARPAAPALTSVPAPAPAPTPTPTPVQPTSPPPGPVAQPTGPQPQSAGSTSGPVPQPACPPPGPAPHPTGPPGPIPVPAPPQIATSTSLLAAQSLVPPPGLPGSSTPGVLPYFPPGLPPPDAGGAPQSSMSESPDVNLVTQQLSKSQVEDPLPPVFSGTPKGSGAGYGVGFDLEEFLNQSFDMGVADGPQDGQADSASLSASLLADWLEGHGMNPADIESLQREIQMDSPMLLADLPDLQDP

On to `CC1=CC(=O)C2=C(C)CC[C@@H]3[C@H](OC(=O)[C@H]3C)[C@@H]12`, for which, in assay [1], the survival was 21.9 (inactive). Moreover, the parasite load remaining in assay [2] is 69.2% (inactive). In addition, the viability in assay [2] was found to be 75.3%. Also, in assay [3], the inhibition was -50% (inactive). For the same compound, the fold change in assay [4] (setting [7]) is 0.934 (inactive); in assay [4] (setting [8]), 0.653. Moreover, the cell count was 9100 in assay [4] (setting [9]) and 9750 in assay [4] (setting [10]). Further, the luciferase signal in assay [5] was 76 AU (inactive).

Turning to `CC12CC[C@H](CC1=O)C2(C)C`, in assay [2], the parasite load remaining is 74.1% (inactive) and 58.3% (inactive). The viability in assay [2] was 75% and 94.1%. Besides, the inhibition in assay [3] is 13.3% (inactive). The fold change was 0.849 (inactive) in assay [4] (setting [7]) and 0.856 in assay [4] (setting [8]). Further, the cell count in assay [4] (setting [9]) came to 10900; in assay [4] (setting [10]), 12800.

Consider `CCc1cn([C@H]2C[C@H](O)[C@@H](CO)O2)c(=O)[nH]c1=O`, for which the inhibition in assay [3] was -4.52% (inactive). Also, in assay [6], the remaining NAD was 10 nM (inactive). Besides, the luciferase signal in assay [5] was 64 AU (inactive).

For the compound `Nc1nc(N)c2nc(CNc3ccc(C(=O)N[C@@H](CCC(=O)O)C(=O)O)cc3)cnc2n1`, the inhibition in assay [3] was -4.2% (inactive). Besides, the remaining NAD in assay [6] was 10 nM (inactive).

On to `C1CCN2C[C@@H]3C[C@H](CN4CCCC[C@@H]34)[C@H]2C1`, for which the parasite load remaining in assay [2] was 83.5% (inactive). Moreover, the viability in assay [2] is 82.9%. In addition, the inhibition in assay [3] was 11% (inactive). Besides, the fold change in assay [4] (setting [7]) is 0.85 (inactive); in assay [4] (setting [8]) it was 3.93. The cell count in assay [4] (setting [9]) is 10700; in assay [4] (setting [10]), 12500. Moreover, the luciferase signal in assay [5] is 68 AU (inactive).

With `O=C(OC[C@H]1O[C@@H](OC(=O)c2cc(O)c(O)c(OC(=O)c3cc(O)c(O)c(O)c3)c2)[C@H](OC(=O)c2cc(O)c(O)c(OC(=O)c3cc(O)c(O)c(O)c3)c2)[C@@H](OC(=O)c2cc(O)c(O)c(OC(=O)c3cc(O)c(O)c(O)c3)c2)[C@@H]1OC(=O)c1cc(O)c(O)c(OC(=O)c2cc(O)c(O)c(O)c2)c1)c1cc(O)c(O)c(OC(=O)c2cc(O)c(O)c(O)c2)c1`, the inhibition in assay [3] was 12.6% (inactive). In addition, in assay [6], the remaining NAD was 10 nM (inactive). In addition, the luciferase signal in assay [5] was 32 AU (inactive).

On to `C=C1C[C@]23C[C@@]1(O)CC[C@H]2[C@@]12C=C[C@H](O)[C@@](C)(C(=O)O1)[C@H]2[C@@H]3C(=O)O`, for which the survival in assay [1] is 1.25 (inactive). Moreover, the parasite load remaining in assay [2] was 101% (inactive). Also, in assay [2], the viability stood at 80.4%. For the same compound, the inhibition in assay [3] was -0.284% (inactive). The fold change is 0.973 (inactive) in assay [4] (setting [7]) and 0.674 in assay [4] (setting [8]). In addition, the cell count in assay [4] (setting [9]) was found to be 8110; in assay [4] (setting [10]), 8340. Besides, the luciferase signal in assay [5] was 40 AU (inactive).
